In PubChem BioAssay:

What was measured:
[1] = test system: Human papillomavirus type 1a protein E7 (residues 44-93); experiment: HPV1a E7 fragment binders on microarrays, primary screen, biochemical, small-molecule microarray, residues 44-93, 635 nm fluorescence (AID 1108); conditions: small-molecule microarray binding, fluorescence 635 nm; higher = more signal;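 further: E7 fragment applied at 1 µg/mL in TBST for 1 h at 4 C; score combines spot fluorescence with its signal to noise ratio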
[2] = modulators of HCV replicon luciferase signal, primary screen, HCV replication inhibitor project, Huh7 cells, luciferase reporter (AID 1109); conditions: 48 h, higher = more signal;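 further: huh7 hepatoma cells harbouring a luciferase neomycin HCV replicon reporter; luciferase luminescence as measure of HCV replicon replication; test concentration not given here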
[3] = target: Left-right determination factor 2 (Homo sapiens) (UniProt O00292); experiment: LEFTY2 binders on small-molecule microarrays, primary screen, biochemical, small-molecule microarray, 635 nm fluorescence scan (AID 1110); conditions: LEFTY2 binding, higher = more signal
Left-right determination factor 2 (Homo sapiens), sequence (O00292 whole entry, looked up): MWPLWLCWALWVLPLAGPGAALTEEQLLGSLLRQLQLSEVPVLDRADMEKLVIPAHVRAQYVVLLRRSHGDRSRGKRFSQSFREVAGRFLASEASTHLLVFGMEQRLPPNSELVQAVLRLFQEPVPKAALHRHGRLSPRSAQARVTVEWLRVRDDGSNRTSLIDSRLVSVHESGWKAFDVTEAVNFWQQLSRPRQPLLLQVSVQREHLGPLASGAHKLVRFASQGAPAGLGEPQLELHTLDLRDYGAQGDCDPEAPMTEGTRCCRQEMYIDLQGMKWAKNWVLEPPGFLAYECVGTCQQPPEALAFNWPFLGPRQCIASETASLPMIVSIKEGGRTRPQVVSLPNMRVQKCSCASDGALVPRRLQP

[4] = target: Calmodulin-1 (Homo sapiens) (UniProt P0DP23); experiment: CALM1 binders on microarrays, EGTA buffer, profiling panel, biochemical, small-molecule microarray, Cy5-labelled CALM1 (AID 1111); conditions: Cy5-CALM1 binding fluorescence, higher = more signal;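 further: labelled calmodulin applied in Tris saline Tween buffer holding calcium plus EGTA and DTT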
[5] = target: Calmodulin-1 (Homo sapiens) (UniProt P0DP23); experiment: calcium-bound CALM1 binders on microarrays, profiling panel, artefact control for SMM control-protein annotation, biochemical, small-molecule microarray, Cy5-labelled CALM1, plus calcium (AID 1112); conditions: Cy5-CALM1 binding fluorescence, higher = more signal;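 further: score merges spot fluorescence with signal to noise from triplicate slides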
[6] = small-molecule microarray binders of probe aWnt5a, primary screen, biochemical, biotinylated probe, 635/667 nm fluorescence (AID 1113); conditions: higher = more signal;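 further: score merges 667 nm fluorescence intensity with signal-to-noise per printed feature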
[7] = small-molecule microarray binders of probe aShh, primary screen, biochemical, biotinylated probe, 635/667 nm fluorescence (AID 1114); conditions: higher = more signal;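 further: probe is biotin-labelled aShh protein from a stem cell growth factor screen; measures binding of labelled protein to compounds printed on the slide; score merges feature fluorescence at 667 nm with signal-to-noise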
[8] = small-molecule microarray binders of probe aNog, primary screen, biochemical, biotinylated probe, 635/667 nm fluorescence (AID 1115); conditions: higher = more signal;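 further: probe is biotinylated aNog protein used at 0.15 µg/mL for 1 h at 4 C; z-score combines 667 nm fluorescence of each spot with its signal to noise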
[9] = target: Torsin-1A-interacting protein 1 (Homo sapiens) (UniProt Q5JTV8); experiment: LAP1 binders from COS7 cell lysate, primary screen, small-molecule microarray, 635/667 nm fluorescence (AID 1116); conditions: COS7-hLAP1 lysate binding, 635 nm fluorescence, higher = more signal
Torsin-1A-interacting protein 1 (Homo sapiens), sequence (Q5JTV8 whole entry, looked up): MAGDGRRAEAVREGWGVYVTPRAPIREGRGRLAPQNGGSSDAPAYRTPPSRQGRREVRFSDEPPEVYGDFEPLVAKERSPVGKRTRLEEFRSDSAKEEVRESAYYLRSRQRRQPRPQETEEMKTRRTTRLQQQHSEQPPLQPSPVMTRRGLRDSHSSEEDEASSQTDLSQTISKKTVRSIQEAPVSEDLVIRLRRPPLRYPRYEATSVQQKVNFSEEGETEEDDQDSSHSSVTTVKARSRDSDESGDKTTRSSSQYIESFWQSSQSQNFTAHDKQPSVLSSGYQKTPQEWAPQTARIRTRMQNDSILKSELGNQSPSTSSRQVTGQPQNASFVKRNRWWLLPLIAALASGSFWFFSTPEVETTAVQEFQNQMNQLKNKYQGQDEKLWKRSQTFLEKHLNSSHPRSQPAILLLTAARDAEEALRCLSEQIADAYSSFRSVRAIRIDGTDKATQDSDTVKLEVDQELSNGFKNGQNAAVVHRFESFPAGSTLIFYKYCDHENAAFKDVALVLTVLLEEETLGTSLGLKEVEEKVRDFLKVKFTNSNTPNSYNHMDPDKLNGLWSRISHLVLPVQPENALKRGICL

[10] = target: Alpha-bungarotoxin (Bungarus multicinctus) (UniProt P60615); experiment: alpha-bungarotoxin binders on microarray, profiling panel, artefact control for SMM control protein annotation, biochemical, small-molecule microarray, Alexa647 label, 635/667 nm fluorescence (AID 1117); conditions: alpha-BTX-A647 binding fluorescence, higher = more signal
Alpha-bungarotoxin (Bungarus multicinctus), sequence (P60615 whole entry, looked up): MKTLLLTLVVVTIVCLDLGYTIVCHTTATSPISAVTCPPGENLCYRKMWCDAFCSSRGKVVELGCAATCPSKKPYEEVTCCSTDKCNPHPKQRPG

Row | Compound | composite z-score [1] | z-score [2] | composite z-score [3] | composite z-score [4] | composite z-score [5] | composite z-score [6] | composite z-score [7] | composite z-score [8] | composite z-score [9] | composite z-score [10]
1 | C[N+](C)(C)CCCC[C@@H]1NC(=O)[C@@H]2C[C@H](C(=O)NCCCCCCNC(=O)CS)[C@H](c3cccc(OCCO)c3)N2C1=O | -0.568 | -0.154 | 0.382 | -0.485 | -0.467 | -0.233 | -0.0553 | -0.331 | 0.567 | 2.15
2 | C=CCOC(=O)[C@H]1[C@@H]2C(=O)O[C@@H](c3ccccc3)[C@@H](c3ccccc3)N2[C@@H](c2ccc(OCCOC(=O)[C@H]3C[C@H]4C(=O)N[C@@H](CCCC[N+](C)(C)C)C(=O)N4[C@H]3c3ccc(O)cc3)cc2)[C@]12C(=O)Nc1ccccc12 | 0.411 | -0.581 | -0.196 | -0.217 | -0.687 | -0.148 | 0.0469 | -0.32 | 0.569 | 0.717
3 | O=[N+]([O-])c1ccc(C[n+]2ccc(CCCO)cc2)o1 | 1.15 | -0.341 | 0.69 | 1.2 | 0.561 | -0.0364 | -0.0035 | -0.278 | 0.261 | 1.47
4 | O=C1OCC=C[C@H]2OC34C=CCN(Cc5ccccc5)C(=O)[C@H]3N(CCCO)C(=O)[C@@H]4[C@@H]12 (stereo not given in full) | 1.22 | -0.789 | -0.406 | 1.19 | 0.918 | 0.0474 | 0.63 | 0.134 | 0.627 | -0.162
5 | C=C(C)[C@@H]1CC=C(C(O)C2C=CC3C(=O)N(Cc4ccccc4)C(=O)C3N2n2cnnc2)CC1 (stereo not given in full) | 0.146 | -2.2 | -0.485 | 0.133 | 0.3 | 0.0077 | -0.156 | 0.499 | 0.401 | 0.291
6 | COc1ccc(C#Cc2ccc3c(c2)[C@]2(C(=O)N3)[C@H](c3ccc(OCCO)cc3)N3[C@H](c4ccccc4)[C@H](c4ccccc4)OC(=O)[C@H]3[C@@H]2C(=O)Nc2nc3ccccc3s2)cc1 | 1.34 | -2 | 0.776 | 1.57 | 0.446 | 0.104 | 0.0711 | 0.83 | 0.0329 | 1.52
7 | C#C[C@H](O[Si](C#CCCCCCC)(C(C)C)C(C)C)c1ccccc1 | 0.228 | 0.242 | -0.234 | -0.302 | -0.351 | -0.131 | -0.341 | 0.167 | -0.0173 | 0.0612
8 | COC(=O)[C@@]1(Cc2ccc(F)cc2)[C@H]2c3cc(C(=O)N4CCCC4)n(CCc4ccc(OC)c(Br)c4)c3C[C@H]2CN1C(=O)c1ccccc1 | 0.543 | -2.69 | 0.179 | 2.7 | 1.29 | 0.155 | 0.627 | 1.11 | 2.7 | 2.38
9 | CN1C(=O)C2C=CC(C(O)c3ccc(Br)cc3)N(Nc3ccccc3)C2C1=O (stereo not given) | -0.0441 | 0.15 | -1.43 | -0.209 | 0.394 | -0.124 | -0.178 | 0.154 | 0.65 | -0.292
10 | COc1ccc([Si](C)(C)[C@@H]2[C@@H](CC(=O)N3Cc4ccccc4C[C@H]3CO)O[C@]3(C(=O)N(Cc4cccc(N5C(=O)COc6ccccc65)c4)c4ccccc43)[C@H]2C)cc1 | 1.2 | -3.61 | 0.806 | 1.39 | 0.0626 | -0.103 | -0.214 | -0.253 | 0.875 | 0.875
11 | O=c1cccc(-c2cccc3ccccc23)o1 | -0.285 | -0.497 | -0.905 | 0.088 | 0.33 | -0.0751 | -0.138 | 1.25 | 0.78 | 0.541
12 | CN(C)CCCN1C(=O)[C@@]2(c3ccc([N+](=O)[O-])cc3)CC(=O)N(C3CCCCC3)[C@@H]2c2ccc(CO)cc21 | -0.274 | -0.493 | 0.0478 | -0.126 | -0.361 | -0.104 | -0.304 | -0.118 | -1.4 | 0.25
13 | O=C1C[C@@](C(=O)O)(c2ccc([N+](=O)[O-])cc2)[C@@H](c2ccc(CO)cc2I)N1CC12CC3CC(CC(C3)C1)C2 | 0.997 | -3.31 | -0.44 | 1.67 | 0.889 | 0.0206 | 0.0434 | 0.108 | 0.817 | 2.3
14 | COC(=O)[C@@]1(Cc2ccc(F)cc2)[C@H]2c3cc(C(=O)N(C)C)n(CCc4c[nH]c5ccc(OC)cc45)c3C[C@H]2CN1C(=O)c1ccccc1 | 1.47 | -1.94 | -0.995 | 1.72 | 1.16 | 0.27 | 0.764 | 1.7 | 2.15 | 1.04
15 | CC(C)C(CO)N1C(=O)[C@@H]2[C@H]3C(=O)OCC=C[C@H]3OC23C=CCN(c2ccc4ccccc4c2)C(=O)[C@@H]13 (stereo not given in full) | -0.177 | -0.453 | -0.425 | -0.468 | -0.367 | -0.148 | -0.283 | -0.463 | -1.05 | -0.256
16 | O=C(CS)NCCCCCCNC(=O)[C@H]1C[C@H]2C(=O)N3CCC[C@H]3C(=O)N2[C@H]1c1ccc(O)cc1 | -0.185 | -0.32 | -0.0156 | 0.511 | 0.425 | -0.0236 | -0.0011 | 0.202 | 1.68 | 0.927
17 | CO[C@H]1O[C@H](CO)[C@@H](OC(=O)Nc2ccccc2-c2ccccc2)[C@H](OC(=O)Nc2ccccc2-c2ccccc2)[C@H]1OC(=O)Nc1ccccc1-c1ccccc1 | 1.05 | -2.43 | 0.591 | 1.08 | -0.588 | 0.0321 | 0.431 | 0.225 | 1.41 | 1.73
